According to PubChem BioAssay (Tox21):
Results filed as inconclusive are left out. Activity calls are given as the source filed them. Unless noted, calls come from the whole dose curve; as a rule, active = well fitted curve in the direction sought with a large enough effect in the repeat runs; inconclusive = weak or mixed curves; inactive = no such curve, though single readings can be large; an effect the other way counts as inactive or inconclusive.

Assays:
[1] = A CellTox Green Cytotoxicity Assay to monitor cytotoxicity in HepG2 cells - 32 hour (AID 1224883); note: nearly all actives have a fitted effect of over 50% in size
Summary of the method: (§1)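 Read-out is fluorescence of a cyanine dye excluded from live cells that stains DNA of dead HepG2 cells, with signal proportional to cytotoxicity. Plates were read at 0, 8, 16, 24, 32 and 40 h after compound addition.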

[2] = qHTS RealTime-Glo MT Cell Viability Assay in HepG2 cells - 16 hour (AID 1224885); note: nearly all actives have a fitted effect of over 50% in size
Summary of the method: (§2)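 Cell number in HepG2 cultures estimated from NanoLuc luminescence generated by metabolic reduction of a prosubstrate by living cells. The homogeneous, nonlytic format allowed repeated reads at 0, 8, 16, 24, 32 and 40 h of compound exposure.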

[3] = qHTS RealTime-Glo MT Cell Viability Assay in HEK293 cells - 24 hour (AID 1224886); note: top concentration of the series differs between compounds; nearly all actives have a fitted effect of over 50% in size
Summary of the method: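 Homogeneous bioluminescent viability format in HEK293 cells (600 cells/well). Following 5 h at 37 C/5% CO2, 23 nL compound was pintooled; the signal was measured repeatedly during 40 h incubation.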

[4] = qHTS RealTime-Glo MT Cell Viability Assay in HEK293 cells - 8 hour (AID 1224887); note: top concentration of the series differs between compounds; nearly all actives have a fitted effect of over 50% in size
Summary of the method: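 Cells were seeded together with NanoLuc luciferase and a prosubstrate that viable cells reduce to a luciferase substrate. After a 5 h incubation at 37 C/5% CO2, compounds were added and luminescence was measured repeatedly during 40 h of treatment.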

[5] = A CellTox Green Cytotoxicity Assay to monitor cytotoxicity in HEK293 cells - 16 hour (AID 1224888); note: nearly all actives have a fitted effect of over 35% in size
Summary of the method: (§3)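 Nonlytic real-time cytotoxicity: HEK293 + CellTox Green reagent plated, 5 h preincubation, pintool compound addition (23 nL in DMSO), 37 C for 40 h, fluorescence measured at successive time points.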

[6] = qHTS RealTime-Glo MT Cell Viability Assay in HepG2 cells - 0 hour (AID 1224889); note: nearly all actives have a fitted effect of over 50% in size
Summary of the method: as §2

[7] = A CellTox Green Cytotoxicity Assay to monitor cytotoxicity in HepG2 cells - 8 hour (AID 1224890); note: nearly all actives have a fitted effect of over 45% in size
Summary of the method: as §1

[8] = qHTS assay to identify small molecule antagonists of the estrogen receptor alpha (ER-alpha) signaling pathway using the BG1 cell line in the presence of 0.1 nM 17-beta-estradiol - cell viability counter screen (AID 1259241); note: nearly all actives have a fitted effect of over 40% in size
Summary of the method: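 VM7Luc4E2 cells (endogenous full-length ER-alpha, 4xERE-luciferase), cultured 5 days in charcoal-stripped serum, exposed to compounds with 0.1 nM 17beta-estradiol (final) for 22 hr at 37C. Viability read in same wells as live-cell protease fluorescence after 30 min.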

[9] = qHTS assay to identify small molecule antagonists of the androgen receptor (AR) signaling pathway using the MDA cell line in the presence of 0.5 nM R1881 - cell viability counter screen (AID 1259242); note: nearly all actives have a fitted effect of over 45% in size
Summary of the method: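 Counter screen for cytotoxicity run in the same wells as the AR antagonist reporter screen: MDA-kb2 cells were treated 16 hr with test compounds and 0.5 nM R1881, then live-cell protease activity was measured by fluorescence.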

[10] = qHTS assay to identify small molecule HDAC inhibitors - cell viability counter screen (AID 1259365)
Summary of the method: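 Wild-type HCT-116 cells, 1,500/well, cultured overnight, then compound-treated 2 h at 37 C. Viability measured as ATP luminescence with CellTiter-Glo after 30 min at room temperature.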

[11] = qHTS assay to identify small molecule agonists of the sonic hedgehog signaling (Shh) pathway - cell viability counter screen (AID 1259366); note: nearly all actives have a fitted effect of over 50% in size
Summary of the method: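 NIH/3T3-derived Gli1-Luc reporter cells, 2,000 per well, received compound after 4 h and were treated about 23 h at 37C. Viability measured in the same wells by CellTiter-Fluor fluorescence after 1 h.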

[12] = qHTS assay to identify small molecule antagonists of the sonic hedgehog signaling (Shh) pathway - cell viability counter screen (AID 1259367); note: nearly all actives have a fitted effect of over 55% in size
Summary of the method: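 Seed 3T3 Gli1-Luc cells at 2,000 per well; incubate 4 hr; add compound in DMSO, then conditioned medium; incubate at 37C with 5% CO2; add CellTiter-Fluor after 23 hr; read fluorescence 1 hr later.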

[13] = qHTS assay to identify small molecule agonists of the sonic hedgehog signaling (Shh) pathway (AID 1259368; calls by dose curve;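 note: NIH/3T3-derived 3T3Gli1-Luc cells carrying a stable Gli1-driven firefly luciferase reporter; series mostly up to about 92 µM; nearly all actives have a fitted effect of over 15% in size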)
Summary of the method: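 3T3Gli1-Luc (NIH/3T3 clone, stable Gli1-Luc); 4 hr pre-incubation, then cpd in DMSO 24 hr, 37 C/5% CO2; luciferase reagent 30 min RT; luminescence.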

[14] = A CellTox Green Cytotoxicity Assay to monitor cytotoxicity in HEK293 cells - 8 hour (AID 1224884); note: nearly all actives have a fitted effect of over 35% in size
Summary of the method: as §3

[15] = molecular target: Estrogen receptor (Homo sapiens) (UniProt P03372); assay: qHTS assay to identify small molecule antagonists of the estrogen receptor alpha (ER-alpha) signaling pathway using the BG1 cell line in the presence of 0.1 nM 17-beta-estradiol (AID 1259244); note: nearly all actives have a fitted effect of over 50% in size
Summary of the method: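 Cells: VM7Luc4E2, endogenous ER-alpha, 4x ERE-luc stable. Pre-culture 5 d, phenol red-free, charcoal-stripped FBS. Plated 24 h, compound + E2 0.1 nM final, 22 h 37C/5% CO2. Readout ONE-Glo luminescence.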

[16] = qHTS assay to identify small molecule phospholipidosis (PLD) inducers (AID 1259344; active = well fitted curve in the direction sought with a large enough effect; an effect the other way counts as inactive or inconclusive)
Summary of the method: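 Quantitative HTS in HepG2: compound plus LipidTOX Red dye for 24 h, paraformaldehyde fixation with Hoechst 33342, widefield high-content imaging; amiodarone as positive and DMSO as negative control.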

[17] = qHTS assay to identify small molecule HDAC inhibitors (AID 1259364); note: top concentration of the series differs between compounds; nearly all actives have a fitted effect of over 45% in size
Summary of the method: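 Luminescence from a cell-permeant luminogenic class I/II HDAC substrate reports endogenous deacetylase activity in intact HCT-116 cells treated with compounds for 2 h.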

[18] = qHTS assay to identify small molecule antagonists of the sonic hedgehog signaling (Shh) pathway (AID 1259369; calls by dose curve; note: nearly all actives have a fitted effect of over 45% in size)
Summary of the method: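 3T3Gli1-Luc, conditioned-medium-stimulated, 24hr cpd, 37C/5% CO2; Gli1-driven firefly Luc luminescence after 30min RT with luciferase reagent. Cells plated 4hr before cpd.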

Measured: Potency

Chain of Estrogen receptor (Homo sapiens) (P03372 whole entry, looked up): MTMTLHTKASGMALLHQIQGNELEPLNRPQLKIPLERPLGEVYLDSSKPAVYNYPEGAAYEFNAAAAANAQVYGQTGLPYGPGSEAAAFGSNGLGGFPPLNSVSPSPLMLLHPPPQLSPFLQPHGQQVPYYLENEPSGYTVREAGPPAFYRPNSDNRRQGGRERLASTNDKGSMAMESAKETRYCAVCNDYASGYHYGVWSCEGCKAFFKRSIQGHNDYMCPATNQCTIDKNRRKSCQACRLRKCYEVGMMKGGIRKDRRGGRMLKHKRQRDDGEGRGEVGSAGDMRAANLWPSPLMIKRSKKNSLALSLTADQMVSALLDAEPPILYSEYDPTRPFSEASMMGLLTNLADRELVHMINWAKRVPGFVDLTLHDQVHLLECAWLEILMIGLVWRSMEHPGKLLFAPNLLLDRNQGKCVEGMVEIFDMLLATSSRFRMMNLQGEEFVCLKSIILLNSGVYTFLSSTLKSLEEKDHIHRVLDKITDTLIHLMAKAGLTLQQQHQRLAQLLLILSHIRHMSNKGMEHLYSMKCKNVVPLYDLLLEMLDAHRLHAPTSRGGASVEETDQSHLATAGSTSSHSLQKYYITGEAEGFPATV

c1coc(CNc2ncnc3nc[nH]c23)c1
not listed: [14] | [15] | [16] | [17] | [18]
inactive: all other assays above

Cc1cccc(C)c1NC(=O)CC12CCCN1CCC2
not listed: [1] | [2] | [10]
inactive: all other assays above

CC1OC1C1CCC2(C)OC2C1 (stereo unspecified)
not listed: [1] | [2] | [15] | [16] | [18]
inactive: all other assays above

NC(=O)N[C@@H](CCC(=O)O)C(=O)O
not listed: [14] | [15]
inactive: all other assays above

C=CCOCC(O)CO (stereo unspecified)
not listed: [1] | [5] | [7] | [8] | [15] | [16]
inactive: all other assays above

CCN1C=CN(C)C1C (stereo unspecified)
not listed: [8] | [14] | [16]
inactive: all other assays above

Cc1nc(C2CCCCC2)c(-c2ccc(S(N)(=O)=O)c(F)c2)o1
not listed: [2] | [3] | [4] | [8] | [15] | [16]
inactive: all other assays above

COCCOCC(OC)OC
not listed: [16] | [18]
inactive: all other assays above

COc1cc(C(=O)NCc2ccc(OCCN(C)C)cc2)cc(OC)c1OC
not listed: [15]
inactive: all other assays above

Cc1ccccc1N=C(N)N=C(N)N
not listed: [2] | [12] | [15] | [16]
inactive: all other assays above

CC(=O)c1ccccc1[N+](=O)[O-]
not listed: [10] | [12] | [16] | [17] | [18]
inactive: all other assays above
